The text below walks through data of PubChem BioAssay (EPA / NIEHS).

Read-out in assay [1]: xenobiotic metabolism (CYP1A2), CYP1A2 (gene 1544)
As to the kind of experiment: CLD_CYP1A2_6hr: CellzDirect (CLD) Gene Expression Assay for xenobiotic metabolism (CYP1A2) at 6 hours (AID 2283663).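 On AC50: potency is for induction meaning a rise in mRNA above DMSO.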 The method, boiled down:
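Primary human hepatocytes from two donor preparations, dosed daily with multiple concentrations in 0.2% DMSO and harvested at 6 h. CYP1A2 mRNA induction measured by chemiluminescent qNPA, gain of signal fitted against DMSO; cytotoxicity flagged morphologically.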

Read-out in assay [2]: alkyl and aryl transferase (GSTA2), GSTA2 (gene 2939)
As to the kind of experiment: CLD_GSTA2_6hr: CellzDirect (CLD) Gene Expression Assay for alkyl and aryl transferase (GSTA2) at 6 hours (AID 2283666). The method, boiled down: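 Primary human hepatocytes from two donor preparations were dosed daily with fresh compound at multiple concentrations, 0.2% DMSO vehicle. GSTA2 mRNA was measured at 6 hours by qNPA chemiluminescence; induction fitted relative to DMSO, with cytotoxicity flagged morphologically.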

Assay [3] can be described thus: Tanguay_ZF_120hpf_TR_legacy: (Legacy) Oregon State University Tanguay Lab 120 Hour Post-fertilization zebrafish Assay for Touch Response (AID 2283667). The method, boiled down:
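5D WT embryos; static exposure to 120 hpf, 28C, sealed/dark; DMSO 0.64% v/v final. TR scored present/absent; dead embryos excluded. Pos ctrl 5uM trimethyltin chloride.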

Assay [4] is described as follows: CLD_ACTIN_24hr: CellzDirect (CLD) Gene Expression Assay for Baseline Control (Actin) at 24 hours (AID 2283670). In outline:
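Primary human hepatocytes dosed over multiple concentrations with 0.2% DMSO vehicle; actin mRNA measured at 24 h by qNPA chemiluminescence. Background control endpoint, fitted as gain of signal versus DMSO.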

Read-out in assay [5]: ABC Transporter (ABCB11), ABCB11 (gene 8647)
As to the kind of experiment: CLD_ABCB11_6hr: CellzDirect (CLD) Gene Expression Assay for ABC Transporter (ABCB11) at 6 hours (AID 2283675).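 Further: hits raise ABCB11 mRNA level so AC50 marks induction.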 In outline: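 Human primary hepatocytes (two donor preparations) given fresh chemical daily at multiple concentrations, vehicle 0.2% DMSO. ABCB11 mRNA induction measured 6 h after dosing by qNPA chemiluminescence versus DMSO; cytotoxicity annotated from morphology.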

Read-out in assay [6]: Cytochrome P450 2C19 (Homo sapiens) (UniProt P33261)
In words: CLD_CYP2C19_6hr: CellzDirect (CLD) Gene Expression Assay for xenobiotic metabolism (CYP2C19) at 6 hours (AID 2283678). The method, boiled down: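 Primary human hepatocytes from two donor preparations were dosed daily, with 0.2% DMSO as vehicle, and harvested 6 h after dosing. CYP2C19 mRNA induction was measured by qNPA chemiluminescence and fitted as gain of signal against DMSO.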

Assay [7] in a line: CCTE_Padilla_ZF_144hpf_TERATOSCORE: (Legacy) CCTE's 144 Hour Post-fertilization zebrafish Assay Teratoscore, Padilla Lab (AID 2283679; active means hit-call score of the fitted dose curve at least 0.9, where 1 is the maximum; inactive means score below 0.9;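 on AC50: zebrafish embryos with chorions exposed by immersion from 6-8 hpf to 5 dpf with daily renewal; teratogenicity score from eye scoring of death hatching and malformations at 144 hpf; higher score means more developmental defects relative to DMSO baseline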). The method, boiled down: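 Larvae scored by eye at 144 hpf for death, hatching and malformations after a day in clean Hanks'. Before that, daily-renewed exposure at 80 uM (0.4% DMSO, 26C) from roughly 6-8 hpf through 5 dpf, 4 embryos per chemical.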

Read-out in assay [8]: Cytochrome P450 2C9 (Homo sapiens) (UniProt P11712)
As to the kind of experiment: CLD_CYP2C9_24hr: CellzDirect (CLD) Gene Expression Assay for xenobiotic metabolism (CYP2C9) at 24 hours (AID 2283688). The method, boiled down:
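Primary human hepatocytes from two donor preparations, dosed daily for two days at multiple concentrations; vehicle 0.2% DMSO. CYP2C9 mRNA induction at 24 h measured by qNPA chemiluminescence relative to DMSO; cytotoxicity annotated from morphology.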

Read-out in assay [9]: Cytochrome P450 3A4 (Homo sapiens) (UniProt P08684)
As to the kind of experiment: CLD_CYP3A4_24hr: CellzDirect (CLD) Gene Expression Assay for xenobiotic metabolism (CYP3A4) at 24 hours (AID 2283689). In outline:
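Primary human hepatocytes from two donors dosed daily with fresh compound for two days, 0.2% DMSO vehicle. CYP3A4 mRNA at 24 hr by qNPA chemiluminescence; gain-of-signal fit versus DMSO, cytotoxicity flagged by morphology.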

Read-out in assay [10]: ABC Transporter (ABCB1), ABCB1 (gene 5243)
In words: CLD_ABCB1_48hr: CellzDirect (CLD) Gene Expression Assay for ABC Transporter (ABCB1) at 48 hours (AID 2283695). In outline:
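Primary human hepatocytes from two donor preparations dosed daily on two consecutive days with 0.2% DMSO vehicle. Harvest at 48 h. ABCB1 mRNA quantified by qNPA with chemiluminescence and fitted for gain of signal versus DMSO.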

Read-out in assay [11]: glucuronosyltransferase (UGT1A1), UGT1A1 (gene 54658)
As to the kind of experiment: CLD_UGT1A1_24hr: CellzDirect (CLD) Gene Expression Assay for glucuronosyltransferase (UGT1A1) at 24 hours (AID 2283696). The method, boiled down:
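Primary human hepatocytes from two donor preparations were dosed (0.2% DMSO vehicle) and harvested at 24 h; UGT1A1 mRNA induction was quantified by chemiluminescent qNPA, fitted as gain relative to DMSO.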

Read-out in assay [12]: glucuronosyltransferase (UGT1A1), UGT1A1 (gene 54658)
In words: CLD_UGT1A1_6hr: CellzDirect (CLD) Gene Expression Assay for glucuronosyltransferase (UGT1A1) at 6 hours (AID 2283672). The method, boiled down:
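Primary human hepatocytes from two donor preparations, dosed with fresh solutions in 0.2% DMSO, harvested at 6 h. UGT1A1 mRNA measured by qNPA chemiluminescence; induction fitted upward versus DMSO.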

Assay [13] in a line: CLD_ACTIN_6hr: CellzDirect (CLD) Gene Expression Assay for Baseline Control (Actin) at 6 hours (AID 2283676).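 Further: active means increased actin mRNA relative to DMSO vehicle.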 In outline:
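Primary human hepatocytes dosed with fresh chemical solutions (vehicle 0.2% DMSO), harvested at 6 h. Actin mRNA quantified by quantitative nuclease protection assay with chemiluminescent read-out, as background control relative to DMSO.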

Read-out in assay [14]: Cytochrome P450 2C19 (Homo sapiens) (UniProt P33261)
As to the kind of experiment: CLD_CYP2C19_48hr: CellzDirect (CLD) Gene Expression Assay for xenobiotic metabolism (CYP2C19) at 48 hours (AID 2283700).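 Further: fitted upward so actives raise CYP2C19 mRNA above the 0.2% DMSO vehicle.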 In outline: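 Primary human hepatocytes (two donor preparations) dosed daily for two days, harvested at 48 h; CYP2C19 mRNA induction measured by qNPA chemiluminescence. Gain-of-signal fitted relative to 0.2% DMSO vehicle as baseline.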

Read-out in assay [15]: organic anion transporter (SLCO1B1), SLCO1B1 (gene 10599)
In words: CLD_SLCO1B1_24hr: CellzDirect (CLD) Gene Expression Assay for organic anion transporter (SLCO1B1) at 24 hours (AID 2283690). In outline: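 Primary human hepatocytes (two donor preparations) dosed daily for two days with chemicals at multiple concentrations, 0.2% DMSO vehicle. SLCO1B1 mRNA at 24 h measured by qNPA chemiluminescence; induction fitted relative to DMSO.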

Assay [16] in a line: CCTE_Simmons_CellTiterGLO_HEK293T: Viability Assessment in CCTE's Assays for Thyroperoxidase (TPO) Inhibition, Simmons Lab (AID 2283665).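 On AC50: cells exposed to compound for 24 h before readout; actives reduce ATP signal below DMSO vehicle meaning cytotoxicity.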 In outline:
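HEK293T cells in DMEM with 1% FBS were dosed with 8 concentrations (5 nM–87.5 uM final, 0.5% DMSO) for 24 hr at 37C; ATP content was read by CellTiter-Glo luminescence, loss-of-signal versus DMSO, three biological replicates.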

Read-out in assay [17]: ABC Transporter (ABCB11), ABCB11 (gene 8647)
As to the kind of experiment: CLD_ABCB11_24hr: CellzDirect (CLD) Gene Expression Assay for ABC Transporter (ABCB11) at 24 hours (AID 2283674; active means hit-call score of the fitted dose curve at least 0.9, where 1 is the maximum; inactive means score below 0.9). In outline: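 Primary human hepatocytes were dosed daily for two days, with 0.2% DMSO vehicle. ABCB11 mRNA induction was measured at 24 hours by quantitative nuclease protection assay with chemiluminescence. Gain of signal was fitted relative to DMSO.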

Several values for one entry are separate records, joined by “and”; a condition that tells them apart may be missing. Equal values may be shown once. Inconclusive results are not listed. More than one record can exist for a structure, and the calls need not agree. Activity calls are given as the source filed them. How the source made its calls, unless noted: active means hit-call score of the fitted dose curve at least 0.9, where 1 is the maximum; inconclusive means response in the unintended direction; inactive means score below 0.9.

Sequence of Cytochrome P450 2C19 (Homo sapiens) (P33261 whole entry, looked up): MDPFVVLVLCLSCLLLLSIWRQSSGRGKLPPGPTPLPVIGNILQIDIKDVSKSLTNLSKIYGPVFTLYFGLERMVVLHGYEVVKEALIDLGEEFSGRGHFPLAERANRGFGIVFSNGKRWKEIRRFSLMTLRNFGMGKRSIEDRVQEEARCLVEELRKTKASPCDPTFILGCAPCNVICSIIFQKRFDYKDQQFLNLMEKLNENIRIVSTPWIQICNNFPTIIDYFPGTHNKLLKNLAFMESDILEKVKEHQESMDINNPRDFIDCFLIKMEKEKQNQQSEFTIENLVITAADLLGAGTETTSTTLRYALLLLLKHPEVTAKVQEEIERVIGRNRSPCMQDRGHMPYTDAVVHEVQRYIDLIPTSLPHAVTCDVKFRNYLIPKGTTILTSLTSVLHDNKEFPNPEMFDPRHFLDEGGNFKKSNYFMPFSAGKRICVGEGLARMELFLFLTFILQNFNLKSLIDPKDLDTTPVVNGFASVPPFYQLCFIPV
Sequence of Cytochrome P450 3A4 (Homo sapiens) (P08684 whole entry, looked up): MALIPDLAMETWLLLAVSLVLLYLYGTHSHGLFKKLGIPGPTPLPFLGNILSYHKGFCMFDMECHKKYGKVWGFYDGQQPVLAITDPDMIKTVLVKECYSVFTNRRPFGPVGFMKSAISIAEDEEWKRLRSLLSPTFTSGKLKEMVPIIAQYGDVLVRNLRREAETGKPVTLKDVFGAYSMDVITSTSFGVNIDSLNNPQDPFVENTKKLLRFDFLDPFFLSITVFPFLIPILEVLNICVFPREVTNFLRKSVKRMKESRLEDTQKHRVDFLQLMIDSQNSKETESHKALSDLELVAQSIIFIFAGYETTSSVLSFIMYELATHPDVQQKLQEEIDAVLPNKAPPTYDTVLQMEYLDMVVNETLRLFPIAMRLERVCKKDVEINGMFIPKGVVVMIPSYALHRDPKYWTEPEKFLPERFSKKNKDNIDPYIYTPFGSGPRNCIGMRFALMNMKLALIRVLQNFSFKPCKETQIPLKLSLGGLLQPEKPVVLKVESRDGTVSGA

Turning to `CCCCCOC(=O)COc1cc(N2C(=O)C3=C(CCCC3)C2=O)c(F)cc1Cl`, the call in [1], in assay [2], in assay [3], in [4], in assay [5] and in [6] was inactive. Moreover, the molecule was called inactive in assay [8], in [10] and in assay [11]. For the same molecule, the AC50 was 3.14 µM (active) in [7] and 4.01 µM (active) in assay [9].
For the molecule `COC(=O)c1ccccc1S(=O)(=O)NC(=O)Nc1nc(OC(F)F)cc(OC(F)F)n1`, the result in [1], in assay [2], in assay [4], in assay [12], in assay [5] and in assay [13] was inactive. In addition, the molecule was classed as inactive in [6], in [11] and in assay [14].
For `O=C(O)C1(C(=O)Nc2ccc(Cl)cc2Cl)CC1`, the result in assay [1], in [2], in assay [3], in assay [4], in assay [13] and in assay [6] was inactive. Also, the molecule was called inactive in assay [9] and in assay [10]. Further, the concentration at half-maximal activity (AC50) in assay [7] is 22.7 µM (active); in assay [11] it was 20 µM (active).
With `c1ccc2[nH]c(-c3cscn3)nc2c1`, in assay [1], the AC50 was 5.82 µM (active). In addition, the result in assay [2], in assay [3], in [13] and in [6] was inactive.
As to `CCSC(=O)N(CC(C)C)CC(C)C`, the molecule was classed as inactive in assay [1], in assay [2], in assay [3], in [5], in assay [13] and in [7]. Besides, the outcome in [15], in assay [10], in assay [11] and in [14] was inactive.
In the case of `CCCOC(=O)c1ccc(C(=O)OCCC)nc1`, the result in assay [1], in assay [16], in assay [3], in [4], in [17] and in assay [5] was inactive. The call in assay [13], in [6], in assay [8], in assay [10] and in assay [14] was inactive.
On to `CCOC(=O)C(C)Oc1ccc(Oc2cnc3cc(Cl)ccc3n2)cc1` (configuration not stated), for which the molecule was classed as inactive in [1], in assay [2], in assay [3], in assay [17], in assay [13] and in assay [9]. In addition, the molecule was called inactive in assay [10], in [11] and in [14].
Turning to `CCCN(CCC)c1c([N+](=O)[O-])cc(C(F)(F)F)c(N)c1[N+](=O)[O-]`, the call in assay [1], in [2], in [3], in assay [5], in [13] and in assay [10] was inactive. For the same molecule, the values for the AC50 in [9] and in assay [11] were 8.44 µM (active) and 8.82 µM (active), respectively.
On to `O=C(Nc1ccc([N+](=O)[O-])cc1Cl)c1cc(Cl)ccc1O`, for which the figures for the AC50 in assay [1] and in assay [16] were 0.163 µM (active) and 5.34 µM (active), respectively. In addition, the result in assay [2], in [5], in assay [13], in [8], in [9] and in [15] was inactive. Moreover, in [10], the call was inactive.
As for `CC(C)(c1ccc(O)cc1)c1ccc(O)cc1`, the result in assay [1], in assay [16], in assay [2], in [4], in assay [17] and in assay [5] was inactive. Besides, the outcome in [13], in assay [8], in assay [9] and in assay [11] was inactive. The AC50 in [3] is 47.4 µM (active) and 24.4 µM (active) and 46 µM (active).
Consider `CC(C)(C)[C@@H](O)[C@@H](Cc1ccc(Cl)cc1)n1cncn1`, for which the result in [1], in assay [2], in assay [3], in [4], in [12] and in assay [13] was inactive. Further, the result in [10] and in [11] was inactive. In addition, the AC50 in assay [9] is 2.66 µM (active).
